Source: PubChem BioAssay (National Center for Advancing Translational Sciences (NCATS))
This is a sample that favours compounds with a hit; in the whole collection about 5.4% have one here.
MARV entry inh: Marburg virus entry inhibition. hit rate 1.8% among 300,000. Potency, µM (top dose mostly 37.8 µM), most hits filed as inhibitors. AID 540276. Marburg virus pseudotyped entry inhibition, cell reporter; calls by dose curve; tested in HEK293 cells
Sm TGR block: S. mansoni TGR enzyme inhibition. Q962Y6. purified TGR, DTNB reduction, TNB absorbance 405 nm. Potency, µM (titrated, usually from 114 µM), most hits filed as inhibitors. hit rate 3% among 360,000; active means well fitted inhibition curve with a large enough effect; inconclusive means small, poorly fitted or top-dose-only effect; inactive means no such curve, though single readings can be large or run the other way; further: nearly all actives have a fitted effect of over 60% in size
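Kinetic colorimetric format: TGR-catalysed, NADPH-driven DTNB reduction monitored via TNB absorbance. Enzyme dispensed at 20 nM; compound exposure 15 min at room temperature before reaction start.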
VACV mCherry inh: vaccinia inhibition (mCherry reporter). AID 720579. Vaccinia virus mCherry reporter infection, fluorescence. hit rate 0.63% among 310,000. Potency, µM (highest dose often 36.5 µM), most hits filed as inhibitors; calls by dose curve; tested in A549 cells; further: nearly all actives have a fitted effect of over 35% in size
FMDV antiviral: antivirals against foot and mouth disease virus. FMDV antiviral cell-based qHTS. Potency, µM (titrated, usually from 57.9 µM), most hits filed as inhibitors. hit rate 1.2% among 410,000; calls by dose curve; tested in HEK293T cells; further: read-out not given here; nearly all actives have a fitted effect of over 45% in size
Lassa entry inh: blocks Lassa virus binding to or entry into cells; Lassa virus pseudotype entry inhibition, cell reporter; Potency, µM (doses to about 37.9 µM), usual class: inhibitors; hit rate 1.2% among 300,000; calls by dose curve; tested in HEK293 cells; further: nearly all actives have a fitted effect of over 50% in size
VACV Venus inh: inhibitors of vaccinia virus (Venus reporter); Vaccinia virus Venus reporter expression, fluorescence; hit rate 0.46% among 330,000; Potency, µM (doses to about 36.5 µM), usual class: inhibitors; calls by dose curve; tested in A549 cells; further: nearly all actives have a fitted effect of over 30% in size
Hits are given with their value; i = inactive; ? = inconclusive; nt = no result shown; ! = a repeat was not active; [ ] = another dose, or the depositor's remark.

SMILES	MARV entry inh	Sm TGR block	VACV mCherry inh	FMDV antiviral	Lassa entry inh	VACV Venus inh
O=C(OCc1cn([C@H]2CN(C(=O)c3cccs3)[C@@H](c3ccc(Cl)cc3)C[C@H]2O)nn1)c1ccccc1	nt	nt	nt	nt	i	nt
O=C1/C(=C/c2ccco2)Oc2c1ccc(O)c2CN1CCCCC1	i	?	i	i	i	i
CC#C[C@]1(O)CC[C@H]2C3CCC4=CC(=O)CCC4=C3[C@@H](c3ccc(N(C)C)cc3)C[C@@]21C (stereo partly drawn)	10µM	nt	nt	nt	nt	nt
O=C(COC(=O)CNC(=O)c1ccccc1F)Nc1cccc(S(=O)(=O)N2CCCCCC2)c1	nt	i	i	i	nt	i
COc1ccc(S(=O)(=O)N(CC(=O)NC(C)c2ccccc2)c2ccc(C)cc2)cc1OC (stereo not drawn)	nt	i	i	?	?	i
Cc1ccc2c(c1)c1c(c(=O)n(Cc3ccccc3)c(=O)n1Cc1cccc(F)c1)n2C	nt	i	i	i	i	i
COc1cccc(/C=C2\CCCCC2=O)c1	i	i	i	i	?	i
COc1ccc(N2CCN(CCCNC(=O)c3cc(Nc4ccc(OC)cc4OC)nc4ccccc34)CC2)cc1	nt	i	i	22.4µM	?	i
O=C(Cn1ncc(Cl)c(Cl)c1=O)c1ccc(Cl)cc1	2.91µM	?	i	35.5µM	?	i
Cc1cc(C)nc(N/N=C/C2=C(N3CCOCC3)C(=C/c3ccccc3)/CC2)n1	?	?	i	28µM	?	i
CCOC(=O)Oc1ccc(/C=C2\N=C(C)OC2=O)cc1	i	13µM	i	i	i	i
CC(C)(C)NC(=O)CSc1nnc(-c2ccco2)n1Cc1ccco1	i	i	i	i	i	i
CCOC(=O)c1c(/N=C/c2ccccc2O)sc2c1CCC2	?	i	i	i	i	i
CC(C)Cn1c(N)c(C(=O)COC(=O)c2ccc(O)cc2)c(=O)n(C)c1=O	nt	i	i	i	nt	i
FC(F)Sc1ccc(NC(=S)NC2CCCC2)cc1	i	i	i	i	i	i
C#CCN(C[C@@H]1[C@@H](OC(=O)Nc2cccs2)[C@@H](OC(=O)Nc2cccs2)Cn2c(=O)ccc(=O)n21)S(=O)(=O)c1ccc(C)cc1	nt	nt	?	?	nt	8.9µM
COc1ccc(C)cc1NC(=O)Nc1cccc(-c2noc(C)n2)c1	nt	i	i	i	i	i
OC1(c2cccnc2)CCN(Cc2ccc3c(c2)CN(Cc2cccc(C(F)(F)F)c2)CCO3)CC1	nt	nt	i	?	nt	i
COc1ccc(-c2c[n+]3c4n2CCCCC4=C(c2ccccc2)C3)cc1	nt	i	nt	22µM	nt	nt
C=C(C)C(=O)NNc1ccccc1	?	1.6µM	i	i	i	i
CCOc1ccc(NC(=O)Cn2nc(Cc3cccnc3)c3ccccc3c2=O)cc1	i	i	i	i	i	i
O=C1CCN(S(=O)(=O)c2ccccc2)CCN1CCOCc1ccc(C(F)(F)F)cc1	nt	i	?	?	nt	?
CCc1noc(C)c1C(=O)Nc1nc(-c2ccc(NC(C)=O)cc2)cs1	?	i	i	22µM	?	i
O=C(Nc1ccc(OCC(F)(F)C(F)F)c(C(F)(F)F)c1)c1ccc(Cl)cc1	16µM	nt	?	?	?	?
CC(C)CO/N=C1\C[C@@H](O)[C@@H](O)[C@@H]2[C@@H]3C(=O)N(Cc4ccccc4)C(=O)[C@@H]3CC[C@H]12	i	nt	nt	nt	nt	nt
SMILES	MARV entry inh	Sm TGR block	VACV mCherry inh	FMDV antiviral	Lassa entry inh	VACV Venus inh
CCCCCCCCCC[n+]1ccc(/C=C/c2c[nH]c3ccccc23)cc1	nt	nt	?	nt	nt	i
COc1ccc(OCC(=O)N2CCN(Cc3cc(=O)n4nc(-c5ccccc5C)sc4n3)CC2)cc1	nt	i	i	?	i	i
O=C(c1ccco1)N1CCN(C(=O)c2cc(-c3ccccc3)nc3ccccc23)CC1	?	i	i	i	?	i
Cc1ccccc1N(Cc1cc(=O)[nH]c2ccccc12)C(=O)CCl	nt	14µM	nt	nt	nt	nt
CCOC(=O)c1c(C)[nH]c(C=Nc2ccccc2)c1O	i	32µM	nt	nt	nt	nt
O=C(N/N=C\c1cc(Br)ccc1O)c1ccc(S(=O)(=O)N2CCCCC2)cc1	?	i	5.01µM	i	?	?
Cc1ccc(-n2nc(CO)c(C(=O)NC(C)CCCc3ccccc3)n2)cc1 (stereo not drawn)	i	i	i	i	i	i
CCN(C(=O)COC(=O)/C(=C/c1ccccc1)n1nnnc1C)C1CCCCC1	13µM	i	?	22µM	i	i
Cc1cc(CC(C)CC(C)(C)C)n(O)c(=O)c1 (stereo not drawn)	nt	nt	1µM	nt	nt	?
Cc1ccc(S(=O)(=O)c2c(O)cc(C)c(NS(=O)(=O)c3ccc(Br)cc3)c2C)cc1	?	i	i	i	i	i
COc1ccc(-c2csc(N(CCCN(C)C)C(=O)c3ccccc3Cl)n2)cc1	5.62µM	nt	11.2µM	i	?	?
COC(=O)[C@@]1(Cc2ccc(OC)cc2)[C@H]2c3cc(C(=O)N(C)C)n(Cc4ccc(OC(F)(F)F)cc4)c3C[C@H]2CN1C(=O)c1ccccc1	9.2µM	i	i	i	?	?
CCOc1ccc(NC(=O)c2c(Nc3ccccc3C)sc(C(=O)c3ccc(Cl)cc3)c2N)cc1	nt	i	?	?	i	?
Cc1nnnn1/C(=C\c1ccccc1)C(=O)OCC(=O)N(C)C1CCS(=O)(=O)C1 (stereo not drawn)	i	i	i	i	i	i
CCOC(=O)c1cc(S(=O)(=O)N2CCN(c3cc(Cl)ccc3C)CC2)[nH]n1	nt	i	i	i	i	i
CC1CCC(C(C)C)C(OCC(O)CN2CCN(Cc3ccccc3)CC2)C1 (stereo not drawn)	?	i	nt	?	8.9µM	?
CC(C)=CCCC1(C)C=Cc2c(O)c3c(c(CC=C(C)C)c2O1)OC12C(=CCCC1C(C)(C)O[C@@]2(C/C=C(\C)C(=O)O)C(=O)O)C3=O (stereo partly drawn)	nt	nt	i	i	nt	i
CC1(C)OC(=O)N(c2ccccc2)C12C=Cc1cc(Br)ccc1O2 (stereo not drawn)	18.3µM	i	nt	?	i	nt
C=CCc1ccc(OCCCCN2CCC(C)CC2)c(OC)c1	15µM	i	i	i	?	i
Cc1ccc(C(=O)/C=C2\NCC(C)NC2=O)cc1 (stereo not drawn)	5.6µM	i	i	i	8.9µM	i
CCOC(=O)NN=C1C[C@@H](O)[C@@H](O)[C@@H]2[C@H]3C(=O)N(Cc4ccc5c(c4)OCO5)C(=O)[C@@H]3CC[C@H]12	i	nt	nt	nt	nt	nt
COc1cc(/C=C/C(=O)/C=C(O)/C=C/c2ccc(O)c(OC)c2)ccc1O	nt	?	?	?	nt	i
CCOC(=O)C(C)/C(C)=N/NC(N)=S (stereo not drawn)	i	i	22.4µM	i	i	?
Cc1cccc(OCC(=O)N/N=C/c2sc(=O)n(Cc3cccc(C(=O)O)c3)c2Cl)c1	i	25µM	i	i	i	i
Cc1oc(-c2ccccc2F)nc1CS(=O)(=O)CC(=O)N1CCN(Cc2ccccc2)CC1	i	13µM	i	?	?	i
O=C(c1ccco1)N1CCN(C(=O)c2cc(-c3ccccn3)nc3ccc(Cl)cc23)CC1	i	7.94µM	i	i	?	i
Cc1ccc(NC(=O)CN2C(=O)COc3ccc(S(=O)(=O)N4CCCCCC4)cc32)c(C)c1	nt	i	i	i	i	i
